PubChem BioAssay (NCI)
The panel holds about 83,000 compounds, 20% with a hit somewhere; the sample as a whole holds those more often.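 For each line, cells grew in 96-well plates with the test compound present at a single concentration for 48 hours.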 Unmarked numbers belong to inactive results. Calls of active or inactive are those of the source. Rule for the calls: active = growth percent below 10; inactive = the rest.

Legend:
Assay in all cases: NCI-60 one-dose screen, 48 h (100 = growth as untreated, 0 = no growth, -100 = all killed)
Conditions in all cases: 10 µM
NCI-H23 lung = test system: NCI-H23 lung
NCI-H226 lung = test system: NCI-H226 lung
NCI-H322M lung = test system: NCI-H322M lung
HOP-62 NSCLC = test system: HOP-62 NSCLC
NCI-H460 lung = test system: NCI-H460 lung
HOP-92 NSCLC = test system: HOP-92 NSCLC
NCI-H522 lung = test system: NCI-H522 lung
A549/ATCC NSCLC = test system: A549/ATCC NSCLC
786-0 renal = test system: 786-0 renal
COLO 205 colon = test system: COLO 205 colon

Row | Structure (SMILES) | growth (NCI-H23 lung) | growth (NCI-H226 lung) | growth (NCI-H322M lung) | growth (HOP-62 NSCLC) | growth (NCI-H460 lung) | growth (HOP-92 NSCLC) | growth (NCI-H522 lung) | growth (A549/ATCC NSCLC) | growth (786-0 renal) | growth (COLO 205 colon)
1 | N/C(=N\O)c1cn(C2OC(CO)C(O)C2O)c2ncnc(N)c12 (stereo not given) | -1.68% (active) | 26.4% | 11% | -18.8% (active) | -44.1% (active) | -6.61% (active) | -42.9% (active) | 4.88% (active) | 20.9% | -92.4% (active)
2 | Fc1ccc(-c2cc(C(Cl)Cl)no2)cc1 | 95.5% | 87.2% | 93.4% | 98.2% | 101% | 99.4% | 114% | 122% | 110% | 115%
3 | CCCc1c(CC)c(=N)c2ccccc2n1C | 88% | 83.2% | 71% | 68.2% | 65.9% | 76.1% | 73.6% | 50.4% | 41% | -18.5% (active)
4 | Brc1ccc(-c2cn3ccnc3c(-c3ccc(Br)cc3)n2)cc1 | 59.8% | 70.6% | 86.7% | 33.2% | 16.8% | 55.8% | -14.9% (active) | 31.9% | 57.8% | 7.83% (active)
5 | CCOC(=O)C1=C(Nc2ccc(OC)cc2)C(N)=NC1=N | 52.6% | 42.9% | 50.2% | 52.4% | 22.2% | 48.4% | 42% | 31.8% | 59.3% | -10.1% (active)
6 | C=CCn1c(C)nc2cc(Nc3nc(Nc4ccc5nc(C)n(CC=C)c5c4)c4ccccc4n3)ccc21 | -69.2% (active) | -47.1% (active) | -92.2% (active) | -99.5% (active) | -84.2% (active) | -79% (active) | -94.8% (active) | -67.1% (active) | -70.6% (active) | -100% (active)
7 | O=S(=O)(NCl)c1ccccc1 | 104% | 110% | 88.1% | 110% | 105% | 108% | 99.6% | 94.7% | 95.9% | 113%
8 | O=C1/C(=C/c2ccc([N+](=O)[O-])s2)Oc2ccc(Cl)cc21 | -35.5% (active) | -56.8% (active) | -43% (active) | -6.59% (active) | -48.8% (active) | -71% (active) | -70.3% (active) | -26.5% (active) | -17.3% (active) | -69.6% (active)
9 | COc1ccc2oc(=O)cc(C3c4ccc([nH]4)C(c4cc(=O)oc5ccc(OC)cc45)c4ccc([nH]4)C(c4cc(=O)oc5ccc(OC)cc45)c4ccc([nH]4)C(c4cc(=O)oc5ccc(OC)cc45)c4ccc3[nH]4)c2c1 (stereo not given) | -12.4% (active) | 15.8% | 27.9% | 17.6% | 6.39% (active) | 41.8% | -71.9% (active) | 41.1% | -24% (active) | -76.7% (active)
10 | COc1cccc2c1C(=O)c1c(O)c3c(c(O)c1C2=O)C[C@@](O)(C(=O)COC(=O)c1cccnc1)C[C@@H]3OC1CC(N)C(O)C(C)O1 (stereo not given in full) | -24.7% (active) | -28.5% (active) | -19.5% (active) | -7.51% (active) | 4.13% (active) | -26.3% (active) | -75.6% (active) | -0.944% (active) | 3.23% (active) | -68.8% (active)
11 | COc1cc(-c2c(C#N)c(N)n3c(nc4ccccc43)c2C#N)cc(Br)c1OC | 59.2% | 27.8% | 70.9% | 74.5% | 28.4% | -20.7% (active) | 39.8% | 4.73% (active) | 22.2% | 55.1%
12 | O=C1c2cc(Cl)ccc2-c2c(O)cc(Cl)cc21 | 49.3% | 94% | 109% | 89.6% | 99.5% | 52.8% | 76.2% | 105% | 103% | 92%
13 | COc1ccc(-c2cc(=O)n(-c3nc4ccccc4[nH]3)[nH]2)cc1OC | 80.4% | 85.1% | 66.6% | 71.6% | 41.4% | 17.4% | 49.2% | 59% | 83% | 113%
14 | Cc1cc(C)c(/C=C2\C(=O)Nc3ccc(NC(=O)CCCCCCC(=O)NO)cc32)[nH]1 | 52.4% | 65.6% | 31.3% | 34% | 77.4% | -30.4% (active) | -10.6% (active) | 82% | 72% | 3.61% (active)
15 | CS(=O)(=O)Nc1ccc([N+](=O)[O-])cc1Oc1ccccc1 | 92.6% | 96% | 103% | 93% | 102% | 51.8% | 92.6% | 89.3% | 98.4% | 99.7%
16 | C=CCc1cc(Nc2c3ccc(Cl)cc3nc3ccc(OC)cc23)cc(CN(CC)CC)c1O | -0.558% (active) | 26.3% | 49.5% | 9.37% (active) | 4.5% (active) | -20.5% (active) | -5.89% (active) | 13.3% | 12.3% | -83.9% (active)
17 | C/C(=N\NC(=S)N1CCCC1)c1ccccn1 | 17% | -7.28% (active) | 6.18% (active) | 10% (active) | 1.6% (active) | 48.5% | 5.12% (active) | 0.905% (active) | 20% | 5.14% (active)
18 | COC(=O)c1cnc2c(c1)Oc1ccccc1-c1ccnn1-2 | 95.8% | 83.9% | 105% | 92.5% | 104% | 86.9% | 80.3% | 86.3% | 90.6% | 101%
19 | O=S(=O)(NCCO)c1ccc(OCCOc2ccc(S(=O)(=O)NCCO)cc2)cc1 | 96.6% | 91.3% | 90.4% | 90.7% | 111% | 81.1% | 91.7% | 95% | 96.9% | 104%
20 | COc1cc(Nc2ccnc(N3CCN(c4ccnc5cc(Cl)ccc45)CC3)n2)cc(OC)c1 | 9.65% (active) | 9.15% (active) | 23.2% | 9.41% (active) | 6% (active) | -16.6% (active) | -23.2% (active) | 7.47% (active) | -17.9% (active) | -10.7% (active)
21 | COc1cc(CSc2nc3ccc(Cl)cc3c(=O)n2-c2ccccc2)cc(OC)c1OC | 79% | 89.2% | 85.7% | 72% | 96.6% | 89% | 38.5% | 73.9% | 89.3% | 84.5%
22 | COC(=O)[C@]12CC[C@@H](C)[C@H](C)[C@@H]1C1=CC[C@@H]3[C@@]4(C)C[C@@H](O)[C@H](O)[C@@](C)(CO)[C@@H]4[C@H](O)C[C@@]3(C)[C@]1(C)CC2 | -50% (active) | -42.8% (active) | -29% (active) | -59.5% (active) | -72.5% (active) | -56% (active) | -78.9% (active) | -62.3% (active) | -65.1% (active) | -87.5% (active)
23 | CCN(CC)CCn1c(=N)n(CC(O)c2ccc(Cl)c(Cl)c2)c2ccccc21 (stereo not given) | 91.2% | 92.2% | 99.5% | 85.3% | 104% | 58.1% | 45% | 89.6% | 79.9% | 18.5%
24 | CCOc1ccc(-n2cc(-c3ccc(N(C)C)cc3)[n+]3c2CCCCC3)cc1 | 0.183% (active) | 18.6% | 45.3% | 3.02% (active) | 5.52% (active) | -8.52% (active) | -0.392% (active) | 22.4% | 20.7% | -68.6% (active)
25 | CN(C)c1ccc2c(c1)OC(N)=C(C#N)C2c1ccc2c(c1)CCCN2C (stereo not given) | 33.3% | 37.3% | 52.3% | 31.7% | 12.4% | 47.1% | -26.4% (active) | 27.5% | 43.7% | -10.2% (active)
26 | CCOC(=O)c1cc(-c2ccccc2)nc(N)n1 | 99.5% | 89.5% | 99% | 96.1% | 104% | 78.1% | 95.5% | 102% | 108% | 114%
27 | CCCc1c(C)nc2scc(-c3ccc(Cl)cc3)n2c1=O | 100% | -100% (active) | 102% | 88.9% | 108% | 92.5% | 94.3% | 104% | 101% | 103%
28 | COc1cc(Cn2c(-c3ccccc3)cc3c2-c2oncc2CC3)cc(OC)c1 | 23.7% | -3.31% (active) | 8.6% (active) | 60.5% | -0.835% (active) | 48.8% | -17.2% (active) | 23.3% | 37.6% | -29.6% (active)
